This is a sample that favours compounds with a hit; in the whole collection about 9.6% have one here.
Ins promoter up: MIN6 insulin promoter up-regulation; MIN6 insulin promoter-GFP reporter, high-content imaging; stronger effect = higher value; z-score at 5 µM; 190,000 tested, 0.3% active; AID 1625;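 active = z-score above 3 at 5 µM with at least 500 cells counted in the well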
PTEN del growth: suppresses growth of cells with PTEN deletion | viability, % at 10 µM | HCT116 PTEN-null viability, CellTiter-Glo, 60 h; stronger effect = lower value | 140,000 tested, 1.2% active;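 active = viability at or below a set limit, 4 SD under the median of all tested compounds, cut at about 3.7% in these data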;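 note: PTEN knockout HCT116 line with beta catenin targeted HCT116 as companion control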
Autophagy mod: modulators of autophagy. calls only at 10 µM (by protocol). 190,000 tested, 0.98% active. MEF GFP-LC3 puncta imaging; test concentration mostly 10 µM;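 active = percentage of spot-positive cells more than 3 SD above its plate mean, without a fluorescence outlier flag or 80% toxicity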;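 note: spot-positive cell cutoff set from DMSO-treated cells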
bCat KO growth: beta-catenin-lacking colon tumor cell growth suppression; viability, % at 10 µM; AID 818; HCT116 beta-catenin knockout viability, CellTiter-Glo, 60 h; stronger effect = lower value; 140,000 tested, 1.5% active;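 active = viability at or under a set limit, the compound median less 4 SD, cut at about 6% in these data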;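 note: 0% = Hyamine 1622 control at 20 µM and 100% = untreated cell control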
Insulin prom inh: TRM-6 insulin promoter activity inhibition; TRM-6 cells (human fetal islet line), insulin promoter-eGFP reporter, imaging; reporter expression induced with tamoxifen; inhibition, % at 2 µM; 130,000 tested, 0.9% active; AID 1273;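 active = inhibition above the mean plus 3 SD, with well images judged a real hit on visual review, cut at about 60% in these data, passing the limit was not always enough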
L major viab: inhibitors of Leishmania major promastigote growth; Leishmania major promastigotes, resazurin fluorescence viability; inhibition, % at 10 µM; 200,000 tested, 9% active; in the data active = inhibition above about 50%;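 note: promastigotes grown with compound for 44 hours at 28 °C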
Active calls of the source: *; i = inactive; x = no result given; + = active, no number.

SMILES	Ins promoter up	PTEN del growth	Autophagy mod	bCat KO growth	Insulin prom inh	L major viab
CCn1c(O)c(C=Nc2ccccc2)sc1=O	0.06	x	i	x	x	7
COC(=O)CN1C(=O)C(O)(CC(=O)c2ccc(Br)cc2)c2ccccc21 (configuration not stated)	0.04	79	i	75	x	-15
O=C(COc1ccc(C(=S)N2CCOCC2)cc1Cl)Nc1ccccc1Cl	-0.28	x	i	x	27	-5
COc1cccc(CN(Cc2cccnc2)S(=O)(=O)c2ccc(-n3cnnn3)c(C)c2)c1	-0.69	88	i	93	x	100*
COC(=O)CC1=NN(c2ccc(OC)cc2)C(=O)C1	0.01	x	i	x	x	-2
CCOc1ccc(C2C(C(=O)Nc3ccccc3)=C(C)N=c3s/c(=C/c4cccc(OCC(=O)O)c4)c(=O)n32)cc1 (configuration not stated)	x	x	i	x	-7	-6
CCCn1c(N)c(C(=S)NC(=O)C2CC2)c(=O)n(C)c1=O	-0.27	88	i	93	-52	21
Cc1ccc(C)c(S(=O)(=O)N2CCN(Cc3ccc(O)c4ncccc34)CC2)c1	-1.9	x	i	x	x	100*
Cc1ccc(C(=O)Nc2cccc(C(=O)NCc3ccccc3)c2)cc1	0.3	95	i	100	-41	52*
CCC(C)(C)n1nnnc1C(c1cc(OC)ccc1OC)N1CCC(C(N)=O)CC1 (configuration not stated)	-0.05	100	i	94	42	-7
Cc1ccc2c(c1)C(=O)C(=O)N2CCOc1ccccc1	-0.05	x	i	x	x	34
COc1ccc(/C=C(\CC(=O)O)c2nc3ccccc3s2)cc1O	-0.1	x	i	x	11	-5
Cc1ccccc1Nc1c(-c2ccccn2)nc2ccccn12	-1.4	x	i	x	x	100*
CC(C)Oc1ccc(/C=N/NC(=O)C(CSCc2ccccc2)NC(=O)c2ccc([N+](=O)[O-])cc2)cc1 (configuration not stated)	x	36	+	71	44	35
CCCCNC(=O)n1c(SC)nc2ccccc21	0.34	108	i	100	57	-2
O=[N+]([O-])c1ccccc1S(=O)(=O)N1CCN(CC2CC3C=CC2C3)CC1 (configuration not stated)	x	x	i	x	15	4
C=CCc1c(C)nc(-c2ccccc2)nc1Nc1ccccc1O	-1.8	89	i	78	4	62*
O=C(CSc1nc2nc[nH]c2c(=O)[nH]1)NC1CCCCC1	-0.24	104	i	94	27	-4
Cc1ccc(C)c(CSc2ncccc2C(=O)O)c1	0.25	98	i	94	56	-7
Cc1ccc(C(=O)NC(=S)Nn2cnnc2)cc1	0.37	95	i	104	x	-4
COc1ccccc1NS(=O)(=O)c1cc(NC(=O)Nc2cccc(C)c2)ccc1N1CCCCC1	-0.14	57	i	68	19	43
CC(C)Cn1c(/C=N/Nc2nc3ccccc3[nH]2)nc2ccccc21	-2.1	14	i	12	19	100*
Cc1cc(N/N=C/c2ccc(F)cc2)nc(-n2nc(C)cc2C)n1	-1.6	x	x	x	x	x
CCC(C)(C)n1nnnc1C(c1ccccc1)N1CCc2ccccc2C1 (configuration not stated)	-0.83	43	i	53	43	77*
O=C(c1cccnc1)N1c2ccccc2Sc2ccccc21	-1.4	x	i	x	12	19
SMILES	Ins promoter up	PTEN del growth	Autophagy mod	bCat KO growth	Insulin prom inh	L major viab
COc1cccc(CN2CCN(C3CCN(c4ccccc4C)CC3)CC2CCO)c1 (configuration not stated)	-0.34	x	i	x	x	92*
CN(C)CCN(C)Cc1ccccc1Sc1cccc2ccccc12	-2.5	1.5*	i	1.2*	-29	100*
Nc1nnc(-c2cc3c(ccc4ccccc43)oc2=O)s1	8.8*	x	i	x	x	81*
COc1ccccc1/C=N/Nc1cc(N(C)C)nc(N(C)C)n1	0.04	x	i	x	x	84*
CC1=CC(C)(C)n2c(O)c(C3=NC(=S)NC3=O)c3cc(OC(=O)c4cccc5ccccc45)cc1c32	-1.6	0.9*	i	1.8*	-8	8
Cc1c(Cl)cccc1NC(=O)[C@@H](NC(=O)c1ccccc1Cl)C(C)C	-0.17	48	i	77	-49	73*
O=C(COc1ccc(Cl)cc1Cl)N/N=C1\CCCc2ccccc21	-1.3	77	i	82	x	-1
OC(CSc1c(Cl)cccc1Cl)CN1CCN(c2ccc(F)cc2)CC1 (configuration not stated)	-0.83	78	i	83	-16	63*
C/C(=N\NC(=O)c1ccccc1)c1ccc(-n2ccnc2)cc1	0.06	96	i	86	9	-2

Screening results deposited in PubChem BioAssay by several laboratories.
